# CR mimetic SO: yeast age-related superoxide inhibition as caloric restriction mimetic; AID 2690; superoxide response (% of plate mean), % at 10 µM; S. cerevisiae aged cells, superoxide DHE fluorescence; hits give low values; 330,000 tested, 0.18% active;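 active = superoxide response under a set limit, about three screen SD below normal, cut at about 65% in these data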;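 note: yeast aged for seven days with compound at 30 °C before DHE staining; 100% = average MFI of all compound-treated wells on the plate with controls excluded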
# Efflux pump inh: inhibitors of Candida antifungal efflux pumps expressed in yeast; S. cerevisiae Candida pump triplex, Nile Red efflux; inhibition, % at 10 µM; 330,000 tested, 0.44% active; AID 485275;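 active = plate passing quality check with inhibition over a set limit, or well fluorescence over plate mean plus 4 SD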;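 note: Nile Red retained in pooled yeast measured as flow cytometry median fluorescence; 0% = buffer negative control and 100% = Enniatin B positive control; higher means more Nile Red kept so more efflux inhibition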
# ATG4B inh: ATG4B (human) cysteine protease inhibition. Q9Y4P1. ATG4B cleavage of LC3-PLA2, NBD-HPC fluorescence, 1 h. inhibition, % at 8.33 µM. 340,000 tested, 0.51% active. AID 504462; in the data active = inhibition above about 40%
# Target sequence (Q9Y4P1 whole entry, looked up): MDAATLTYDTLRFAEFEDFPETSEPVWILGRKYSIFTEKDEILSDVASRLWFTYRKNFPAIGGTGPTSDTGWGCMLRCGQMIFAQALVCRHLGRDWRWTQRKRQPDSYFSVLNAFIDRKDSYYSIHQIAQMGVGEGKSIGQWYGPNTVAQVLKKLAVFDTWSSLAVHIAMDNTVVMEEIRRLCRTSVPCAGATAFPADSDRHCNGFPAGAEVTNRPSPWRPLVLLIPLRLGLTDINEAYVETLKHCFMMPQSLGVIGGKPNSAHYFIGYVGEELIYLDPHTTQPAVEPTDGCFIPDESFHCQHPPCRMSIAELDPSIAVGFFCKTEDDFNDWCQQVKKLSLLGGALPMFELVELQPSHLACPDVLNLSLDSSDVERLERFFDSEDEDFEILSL
# GRK2 aptamer HTS: human GRK2 inhibition via aptamer displacement. P25098. bead flow cytometry, FAM-aptamer displacement from GRK2. inhibition of aptamer binding, % at 10 µM. 330,000 tested, 0.59% active. AID 488847;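 active = inhibition of aptamer binding above 40%, roughly 3 SD of noise, on plates passing a quality check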;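 note: median bead fluorescence of bound FAM aptamer so fluorescent compounds give negative values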
# Superoxide pick: confirmation of caloric restriction mimetics inhibiting yeast age-related superoxide. S. cerevisiae aging, superoxide DHE fluorescence; hits give low values. shares compounds with CR mimetic SO. superoxide response (% of plate), % at 10 µM. AID 434994. 850 tested, 1% active;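 active = superoxide signal below 65% of the plate average of sample wells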;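 note: cells aged with compound for 7 days at 30 degrees C before staining; 100% equals mean DHE fluorescence of all compound wells on the plate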
# DHE fluor count: counter-screen for compounds affecting DHE oxidation and fluorescence in yeast; 850 tested, under 10 active; shares compounds with CR mimetic SO; fluorescence response, % at 10 µM; AID 435000; S. cerevisiae BY4741, flow cytometry; hits give low values;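 active = fluorescence response below 15%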;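 note: percent of the mean fluorescence averaged over all compound wells on the plate; lower means stronger quenching of DHE signal or ROS scavenging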
# The depositor's hits bear a star; . = no result given. Compounds with a hit are over-represented: about 1.6% of the library has one in this group of screens.
SMILES,CR mimetic SO,Efflux pump inh,ATG4B inh,GRK2 aptamer HTS,Superoxide pick,DHE fluor count
CCOC(=O)C1=C(C)N=C2SCCC(=O)N2[C@@H]1c1cccs1,105.1,-0.1,-5.0,1.0,.,.
O=C(CN(Cc1ccco1)C(=O)CNS(=O)(=O)c1ccc(F)cc1)NCc1ccccc1,106.7,-0.1,-12.4,0.0,.,.
COc1ccccc1C1CCN(C(=O)c2ccc(Cl)cc2)CC1,36.6*,0.2,-2.9,2.0,96.1,101.3
C=CCNC(=S)NCC,65.1*,0.8,1.0,3.0,97.8,96.5
O=C1CC(NS(=O)(=O)c2cc(F)ccc2F)CN1c1cccc(F)c1 (configuration not stated),99.5,0.0,-4.3,1.0,.,.
CCN(c1ccccc1)S(=O)(=O)c1cccc(C(=O)Nc2ccc(C)cn2)c1,93.7,0.0,-2.1,6.0,.,.
CC(=O)NC1=NC(=O)/C(=C/c2cc(C)n(-c3cccc(C(=O)O)c3)c2C)S1,.,.,10.0,.,.,.
COc1ccc(-n2nc(C(=O)NCC(=O)N3CCN(Cc4ccccc4)CC3)c3ccccc3c2=O)c(OC)c1,106.4,0.1,-1.3,0.0,.,.
Cc1nc2ccccc2c(C)c1CC(=O)OC(C)C(=O)NC1(C#N)CCCCC1 (configuration not stated),103.0,-0.1,-7.5,3.0,.,.
CCOc1ncccc1C(=O)N1CCN(c2cc(Cl)ccc2C)CC1,105.6,0.1,-10.2,1.0,90.2,112.3
O=C(NCc1ccco1)c1nn(-c2ccccc2)c(=O)c2ccccc12,62.5*,-0.1,1.3,0.0,89.9,107.4
CCOC(=O)CSc1nnc(-c2cc(OC)c(OC)c(OC)c2)o1,99.5,0.1,3.6,0.0,94.0,98.3
CCCCCOC(=O)CSc1nnc(-c2cc(OC)c(OC)c(OC)c2)o1,112.6,0.0,-5.3,0.0,124.1,108.9
Fc1ccccc1COc1ccc(C(=S)N2CCCC2)cc1,64.8*,0.0,36.9,3.0,107.2,92.7
CS(=O)(=O)Nc1ccc(C(=O)N2CCc3ccccc3C2)cc1,111.3,-0.2,6.8,0.0,.,.
Cc1ccc(S(=O)(=O)N2CCCCC2)cc1NC(=O)CCN1C(=O)C2CC=CCC2C1=O (configuration not stated),92.6,0.0,-6.1,0.0,.,.
Oc1ccc(Br)cc1-c1cc(-c2ccccc2Cl)[nH]n1,109.5,0.0,22.2,0.0,.,.
CCOc1ncccc1C(=O)N1CCN(c2cccc(C)c2C)CC1,.,.,-1.5,.,114.3,107.2
COc1ccc(S(=O)(=O)NC(CC(C)C)C(=O)NC(C)c2cccs2)cc1 (configuration not stated),135.3,0.9,-2.2,2.0,.,.
CN(CC(=O)Nc1ccc(Cl)cc1)c1ccc(S(=O)(=O)N2CCCCC2)cc1[N+](=O)[O-],98.6,0.3,-15.7,2.0,.,.
O=C(Nc1cccc(O)c1)c1ccccc1[N+](=O)[O-],122.2,0.0,-2.2,1.0,.,.
Cc1[nH]c2ccccc2c1N=Nc1ccccc1F,64.7*,0.3,-1.6,1.0,90.9,98.3
CC1(C)Cc2c(cnn2-c2ccc(F)cc2)C(NC(=O)CCCN2CCCCC2=O)C1 (configuration not stated),108.3,0.1,-4.2,0.0,.,.
CCc1ccc(NC(=O)C2CC=CCC2C(=O)O)cc1 (configuration not stated),101.0,-0.2,3.3,7.0,.,.
CCCOC(=O)CSc1nnc(-c2cc(OC)c(OC)c(OC)c2)o1,91.9,0.2,-13.7,3.0,97.5,112.0
SMILES,CR mimetic SO,Efflux pump inh,ATG4B inh,GRK2 aptamer HTS,Superoxide pick,DHE fluor count
O=C(COc1ccccc1F)Nc1nnc(-c2ccncc2)s1,55.4*,-0.3,2.1,0.0,114.8,107.6
O=C(NNc1nc(=O)c2cccnc2s1)c1ccccc1O,50.0*,-0.1,0.3,0.0,98.9,111.9
Cc1c(Cl)cccc1NC(=S)NCCc1ccc(S(N)(=O)=O)cc1,106.1,0.3,21.6,3.0,.,.
Cc1cc(C)n(-c2nnc(NC34CC5CC(CC(C5)C3)C4)nn2)n1,63.6*,0.8,15.2,12.0,87.0,97.7
O=C(O)CCCN1C(=O)/C(=C\c2ccco2)SC1=S,.,.,7.9,.,.,.
N#CCc1nn(-c2ccccc2)c2ncnc(N)c12,88.2,-0.1,-3.4,0.0,102.2,103.1
Cc1csc(Nc2ccccc2C(F)(F)F)n1,64.3*,-0.1,-2.3,3.0,108.1,100.8
CCN1CCCc2cc(CN(CCN3CCOCC3)C(=S)Nc3ccccc3C)ccc21,61.0*,0.1,1.7,1.0,104.7,101.1
CCOC(=O)COc1c(Cl)cc(/C=C2\N=C(C)OC2=O)cc1OC,107.2,-0.1,-15.5,.,.,.
CCOc1ccc(N(CC(=O)N2CCCC2)S(=O)(=O)c2ccc(F)cc2)cc1,95.1,0.1,1.5,0.0,.,.
COc1ccccc1NC(=O)COC(=O)c1cc2c(s1)CCC2,.,.,3.3,.,.,.
Cc1cccc(NC(=O)c2cc(C)nc3ccccc23)c1,55.6*,0.2,4.5,5.0,96.9,92.7
